This is a sample that favours compounds with a hit; in the whole collection about 5.8% have one here.
KB-V1 cytotox – kills drug-selected multidrug resistant KB-V1 cells. 400,000 tested, 3.4% active. Potency, µM (titrated, usually from 46.1 µM), hits mostly cytotoxic. KB-V1 MDR cells viability, CellTiter-Glo, 72 h; note: % is set by controls: 0 for no effect and ±100 for the full control effect; nearly all actives have a fitted effect of over 60% in size
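Potencies derive from concentration-effect curves fitted to normalized luminescence (CellTiter-Glo) of KB-V1 cells treated for 72 h at 37 degrees C in phenol-red-free DMEM containing 10% FBS.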
SW480 rerep – DNA re-replication induction in SW480 cells | 340,000 tested, 1.8% active | Potency, µM (highest dose often 46.1 µM), inactives show at the highest dose re-replication activation, usual class: activators | SW480 DNA re-replication, Hoechst DNA content imaging, 48 h | AID 624297; note: % of control where 0% means no effect; nearly all actives have a fitted effect of over 55% in size
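Readout is total intensity of Hoechst-stained nuclei, excited at 405 nm and collected at 500-530 nm. Compound treatment lasted 48 hr at 37 C in 5% CO2 before staining.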
KB-3-1 tox – KB-3-1 parental cell cytotoxicity | KB-3-1 viability, CellTiter-Glo ATP luminescence, 72 h | Potency, µM (titrated, usually from 46.1 µM), actives largely listed as cytotoxic | 400,000 tested, 1.4% active | AID 1347075; note: % is set by controls: 0 for no effect and ±100 for the full control effect; nearly all actives have a fitted effect of over 60% in size
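72 h, 37 °C compound treatment of KB-3-1 parental cells; CellTiter-Glo added, 10 min, luminescence read. Data corrected against DMSO-only plates and normalized before curve fitting.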
MCF10A rerep – inducers of DNA re-replication in MCF 10A breast cells; MCF 10A DNA re-replication, Hoechst nuclear intensity, 48 h; Potency, µM (doses to about 46.1 µM), for inactives: at the highest dose activity, positive = re-replication, most hits filed as activators; 350,000 tested, 2.9% active; note: % of control where 0% means no effect; nearly all actives have a fitted effect of over 50% in size
PINK1 expr mod – changes PINK1 expression | 410,000 tested, 0.2% active | PINK1 immunofluorescence, high-content cytometry, 24 h | Potency, µM (top dose mostly 76.6 µM), without a hit: top-dose activation (PINK1 increase), most hits filed as activators; active = well fitted activation curve with a large enough effect; inconclusive = small, poorly fitted or top-dose-only effect; cell line not stated here; note: % of control where 0% means no effect; nearly all actives have a fitted effect of over 65% in size
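PINK1 protein, normally rapidly degraded, was detected by immunofluorescence after 24 hour compound treatment of a stable cell line. Titration data (5 concentrations) came from laser-scanning cytometry, with CCCP-treated wells as controls.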
ALOX12 inh – blocks human arachidonate 12S-lipoxygenase; P18054; purified 12hLO, xylenol orange hydroperoxide absorbance; Potency, µM (top dose mostly 108 µM), for the others: top-dose activity change, negative = inhibition, hits mostly inhibitors; 580,000 tested, 1.1% active; note: % is set by controls: 0 for no effect and ±100 for the full control effect
Target sequence (P18054 whole entry, looked up): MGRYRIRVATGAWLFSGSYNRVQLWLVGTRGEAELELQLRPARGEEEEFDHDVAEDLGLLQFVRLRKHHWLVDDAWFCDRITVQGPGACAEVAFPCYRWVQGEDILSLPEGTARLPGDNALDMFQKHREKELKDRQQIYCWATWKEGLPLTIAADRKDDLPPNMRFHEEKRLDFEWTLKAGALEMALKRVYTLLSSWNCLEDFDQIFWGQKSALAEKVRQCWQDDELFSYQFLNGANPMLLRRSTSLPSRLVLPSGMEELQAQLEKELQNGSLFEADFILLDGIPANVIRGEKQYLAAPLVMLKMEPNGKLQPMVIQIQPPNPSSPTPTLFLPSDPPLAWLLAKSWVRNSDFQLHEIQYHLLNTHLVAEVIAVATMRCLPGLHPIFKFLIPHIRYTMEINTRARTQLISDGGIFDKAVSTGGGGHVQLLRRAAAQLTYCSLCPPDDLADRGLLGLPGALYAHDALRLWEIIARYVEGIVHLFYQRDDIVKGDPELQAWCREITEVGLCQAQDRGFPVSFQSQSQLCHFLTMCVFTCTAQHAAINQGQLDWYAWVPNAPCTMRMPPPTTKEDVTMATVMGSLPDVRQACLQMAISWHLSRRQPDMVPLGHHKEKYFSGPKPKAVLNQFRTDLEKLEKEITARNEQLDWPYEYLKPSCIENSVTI
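Purified human 12hLO (150 nM final) in 25 mM Hepes, 0.01% Triton X-100, pH 7.0 was preincubated 15 min at room temperature with compound. Then 40 uM arachidonic acid was added, 30 min. Hydroperoxide was read by Fe-XO absorbance ratio 573/405 nm.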
* hit, by the source's call; [ ] = remark or other dose. Unless noted, calls come from the whole dose curve; as a rule, active = well fitted curve in the direction sought with a large enough effect; inconclusive = small, poorly fitted or top-dose-only effect, or another doubt; inactive = no such curve, though single readings can be large; an effect the other way counts as inactive or inconclusive. Potency is the fitted concentration of half-maximal effect.

For COC(=O)c1cc(=O)n(Cc2ccco2)c(=Nc2ccc(F)cc2)s1 the results were KB-V1 cytotox 23µM*, SW480 rerep 7%, KB-3-1 tox inconclusive, MCF10A rerep inconclusive and PINK1 expr mod -1%.
`CCOc1ccccc1N1CCN(C(=O)C2CSC3(C)CCC(=O)N23)CC1` (centres undefined) gave KB-V1 cytotox 18µM*, SW480 rerep -5%, KB-3-1 tox inactive, MCF10A rerep -6%, PINK1 expr mod 0% and ALOX12 inh 12%.
`COc1ccc(NC(=O)CC2C(=O)N(c3cccc(OC)c3)C(=O)N2C2CCCCC2)cc1` (centres undefined) gave KB-V1 cytotox 16µM*, SW480 rerep -3%, KB-3-1 tox inactive, MCF10A rerep 3%, PINK1 expr mod -6%[38.3 µM] and ALOX12 inh 25%.
For O=C(Cn1ccc2cc(Cl)ccc21)N1CCOCC1 the results were ALOX12 inh 3%.
`CC(=O)c1c(CSc2ccccc2)oc2ccc(O)c(CN(C)C)c12` gave KB-V1 cytotox inactive, SW480 rerep 13µM*, KB-3-1 tox inactive, MCF10A rerep inconclusive, PINK1 expr mod 0% and ALOX12 inh inconclusive.
For COC(=O)c1ccn(Cc2ccc(Cl)c(Cl)c2)n1 the results were ALOX12 inh 5%.
CN1/C(=C\C=[N+](C)c2ccccc2)C(C)(C)c2ccccc21 was read as KB-V1 cytotox inactive, SW480 rerep -3%, KB-3-1 tox 3.3µM*, MCF10A rerep 16%, PINK1 expr mod 14%[38.3 µM] and ALOX12 inh inconclusive.
Screening S=C(NCCSCc1ccc(Cl)cc1)Nc1ccccc1 returned KB-V1 cytotox inconclusive, SW480 rerep 5%, KB-3-1 tox inactive, MCF10A rerep 23%, PINK1 expr mod 3% and ALOX12 inh 45µM*.
`Clc1ccc(-c2cnc([C@@H]3COCCN3Cc3ccccc3)[nH]2)cc1` gave ALOX12 inh -23%[176 µM].
`O=C(COC(=O)c1ccc(-c2ccccc2)s1)c1ccccc1` gave ALOX12 inh -2%.
O=C1Cc2cc(-c3csc(NC4CCCCC4)n3)cc3c2N1CCC3 was read as ALOX12 inh 11µM*.
For CCN(CC)CC(=O)N1c2ccccc2Sc2ccccc21 the results were KB-V1 cytotox inactive, SW480 rerep -10%, KB-3-1 tox inactive, MCF10A rerep -1%, PINK1 expr mod -1% and ALOX12 inh -26%.
For COc1cc2c(cc1OC)CN(CC(=O)Nc1ccc3c(c1)OC(F)(F)O3)CC2 the results were KB-V1 cytotox 13µM*, SW480 rerep -1%, KB-3-1 tox inactive, MCF10A rerep 19%, PINK1 expr mod 5% and ALOX12 inh 2%.
For Cc1ccc(NC(=S)N2CCSC2c2cccs2)cc1 (centres undefined) the results were KB-V1 cytotox inactive, SW480 rerep inconclusive, KB-3-1 tox inactive, MCF10A rerep 1%, PINK1 expr mod 0% and ALOX12 inh -15%.
For Cc1ccc(-n2c(=O)c3c(cc(C)n3C)n(CC(=O)Nc3ccccc3F)c2=O)cc1 the results were ALOX12 inh -2%.
Screening FC(F)(F)c1cccc(Cn2nnnc2-c2cccc(C(F)(F)F)c2)c1 returned KB-V1 cytotox 15µM*, SW480 rerep 0%, KB-3-1 tox inactive, MCF10A rerep inconclusive, PINK1 expr mod 1%[38.3 µM] and ALOX12 inh -5%.
O=C(Nc1ccc(CN2CCOCC2)cc1)c1ccc(-c2ccc(Br)cc2)o1 was read as KB-V1 cytotox 21µM*, SW480 rerep inconclusive, KB-3-1 tox inactive, MCF10A rerep inconclusive, PINK1 expr mod 0%[38.3 µM] and ALOX12 inh -11%[57.4 µM].
For CCOC(=O)c1[nH]c2ccccc2c1NC(=O)c1ccc(S(=O)(=O)N(C)C)cc1 the results were KB-V1 cytotox inactive, SW480 rerep 0%, KB-3-1 tox inactive, MCF10A rerep 2%, PINK1 expr mod 1% and ALOX12 inh 22%[57.4 µM].
`O=C(Nc1ccc(CC(=O)N2CCOCC2)cc1)c1ccc(Cl)cc1` gave ALOX12 inh 21%.
Screening COc1cc(OC)cc(C(=O)NC(C(=O)N2CCc3ccccc3C2)C(C)C)c1 (centres undefined) returned KB-V1 cytotox inconclusive, SW480 rerep 18µM*, KB-3-1 tox inconclusive, MCF10A rerep inconclusive, PINK1 expr mod 8% and ALOX12 inh -2%.
Screening CN(C)S(=O)(=O)c1cccc(-c2nn(-c3ccccc3)cc2/C=C(\C#N)c2nc3ccccc3[nH]2)c1 returned KB-V1 cytotox inactive, SW480 rerep inconclusive, KB-3-1 tox inactive, MCF10A rerep 3.3µM*, PINK1 expr mod 1% and ALOX12 inh -26%.
Screening CCC1=NN(C(=O)CSCc2ccccc2Cl)C(O)(C(F)(F)F)C1 (centres undefined) returned ALOX12 inh 13%.
For CSc1nc(C)c2c(n1)N(c1ccc(C(C)C)cc1)CC2 the results were KB-V1 cytotox 8.2µM*, SW480 rerep 14%, KB-3-1 tox inactive, MCF10A rerep 8%, PINK1 expr mod inconclusive and ALOX12 inh 43%.
Screening CC(=O)Nc1ccc(C(=O)NNS(=O)(=O)c2ccc(C)cc2)cc1 returned KB-V1 cytotox inactive, SW480 rerep 4.1µM*, KB-3-1 tox inactive, MCF10A rerep 0%, PINK1 expr mod 2% and ALOX12 inh 6%.
Screening CCOc1ccc(CNCc2cccn2-c2nnc(N3CCN(C)CC3)s2)cc1 returned ALOX12 inh 9%.
For COc1ccc(CN2C(=O)O[C@@H]3CN(C4CCCCC4)C[C@@H]32)cc1OC the results were ALOX12 inh 2%.
Brc1ccc(C2C3=C(Nc4ncnn42)c2ccccc2OC3c2ccncc2)cc1 (centres undefined) was read as KB-V1 cytotox 21µM*, SW480 rerep inconclusive, KB-3-1 tox inconclusive, MCF10A rerep inconclusive, PINK1 expr mod -32%[38.3 µM] and ALOX12 inh -29%.
Screening COc1ccc(CCC(=O)N2CC[C@H]3C(=O)NCCCCCCN(Cc4ccncc4)[C@@H]3C2)cc1 returned ALOX12 inh 72%.
Screening CC(=O)N/N=C/c1cc(C(C)(C)C)cc(/C=N/NC(C)=O)c1O returned KB-V1 cytotox inconclusive, SW480 rerep 3.3µM*, KB-3-1 tox inactive, MCF10A rerep 15µM*, PINK1 expr mod 8% and ALOX12 inh -13%.

Source: PubChem
